Avidin fluor = avidin bead compound fluorescence profile. Avidin beads, compound fluorescence 488/530 nm, flow cytometry; stronger effect = higher value. fluorescence (KMESF) at 10 µM. 220,000 compounds, 0.38% hits. AID 1775; in the data active = fluorescence above about 47
RGS16-Gao = regulators of human RGS16-Galphao interaction; bead-based flow cytometry RGS16-Galphao binding, fluorescence; actives lie on both sides; 220,000 compounds, 0.38% hits; O15492+P09471; binding response (% of control), % at 10 µM; AID 1441;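 note: Galphao activated by GDP with aluminum fluoride before binding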
RGS4-Gao reg = modulates binding of RGS4 to human Galphao | binding response (% of control), % at 10 µM | P09471 | Multiplexed bead flow cytometry; actives lie on both sides | 220,000 compounds, 0.33% hits; in the data active = binding response below about 49% or above about 150%; inactive = in between;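 note: fluorescent Galphao activated with aluminum fluoride binding bead-coupled RGS4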
Target sequence (P09471 whole entry, looked up): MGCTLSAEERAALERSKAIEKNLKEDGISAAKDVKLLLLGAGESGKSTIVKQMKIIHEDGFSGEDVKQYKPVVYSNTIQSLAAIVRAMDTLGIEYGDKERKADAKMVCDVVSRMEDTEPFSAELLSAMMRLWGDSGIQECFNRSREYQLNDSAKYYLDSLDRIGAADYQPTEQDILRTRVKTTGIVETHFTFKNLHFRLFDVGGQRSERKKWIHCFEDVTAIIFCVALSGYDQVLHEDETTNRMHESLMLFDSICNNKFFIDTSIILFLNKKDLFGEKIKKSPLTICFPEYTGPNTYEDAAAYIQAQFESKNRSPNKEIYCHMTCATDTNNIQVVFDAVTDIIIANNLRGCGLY
RGS8-Gao reg = regulators of human RGS8-Galphao interaction; P09471; multiplexed bead flow cytometry, RGS8-Galphao binding; actives lie on both sides; response (percent of control binding), % at 10 µM; 220,000 compounds, 0.34% hits; AID 1423; in the data active = response below about 60% or above about 140%; inactive = in between;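 note: Galphao activated as the GDP aluminium fluoride complex binding bead-coupled RGS8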
RGS7-Gao reg = regulators of human RGS7-Galphao interaction. P09471. binding response (% of control), % at 10 µM. Multiplexed bead flow cytometry, RGS7-Galphao binding; actives lie on both sides. 220,000 compounds, 0.35% hits; in the data active = binding response below about 49% or above about 150%; inconclusive = no clear call, values can overlap the other calls; inactive = in between;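 note: fluorescent Galphao held in activated GDP-AlF4 state binding bead-coupled RGS7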
GSH fluor = GSH bead compound fluorescence profile; fluorescence (KMESF) at 10 µM; 190,000 compounds, 0.25% hits; GSH beads flow cytometry, compound fluorescence 488/530 nm; stronger effect = higher value; in the data active = fluorescence above about 89;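 note: glutathione beads carrying GST-tagged Bcl family fusion proteins plus one bare bead set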
RGS4-Gao HTS = regulators of human RGS4-Galphao interaction | shares compounds with RGS16-Gao | multiplexed bead flow cytometry, RGS–Galpha-o binding | RGS4–Galpha-o binding response, % at 10 µM | 1,600 compounds, 99% hits | AID 1504;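 note: fluorescently labeled Galpha-o bound to GDP with aluminium fluoride binding biotinylated RGS beads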
Target sequence (P09471 whole entry, looked up): as above
Target sequence (P49798 whole entry, looked up): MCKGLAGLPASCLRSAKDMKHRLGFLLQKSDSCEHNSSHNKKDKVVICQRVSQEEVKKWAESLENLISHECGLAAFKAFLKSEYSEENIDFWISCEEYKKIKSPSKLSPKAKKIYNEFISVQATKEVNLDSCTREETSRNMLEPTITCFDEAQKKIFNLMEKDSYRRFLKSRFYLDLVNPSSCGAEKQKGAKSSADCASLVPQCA
Avidin counter = biotin-avidin bead binding disruption counter-screen; shares compounds with RGS16-Gao; streptavidin beads, fluorescein-biotin binding, flow cytometry; inhibition, % at 10 µM; 1,700 tested, under 10 active; AID 1783;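 active = inhibition above 50%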;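 note: median green fluorescence of gated singlet beads compared with DMSO control wells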
RGS8-Gao single = RGS8-Galphao interaction regulation, single point confirmation | shares compounds with RGS16-Gao | bead-based flow cytometry RGS8-Galphao binding, fluorescence; actives lie on both sides | binding response (% of control), % at 10 µM | 1,700 compounds, 3% hits; in the data active = binding response below about 72% or above about 130%; inactive = in between;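 note: Galphao activated as GDP AlF4 complex before binding bead RGS8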
RGS7-Gao confirm = RGS7-Galphao interaction regulation, single point confirmation; shares compounds with RGS16-Gao; bead-based flow cytometry RGS7-Galphao binding; actives lie on both sides; response (percent of control binding), % at 10 µM; 1,700 compounds, 7.8% hits; in the data active = response below about 75% or above about 130%; inactive = in between;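 note: fluorescent Galphao activated with GDP and aluminum fluoride binding bead-coupled RGS7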
RGS16-Gao single = RGS16-Galphao interaction regulation, single point confirmation. shares compounds with RGS16-Gao. bead-based flow cytometry, RGS16-Galphao binding; actives lie on both sides. response (% of control binding), % at 10 µM. 1,700 compounds, 4% hits. AID 1838; in the data active = response below about 74% or above about 130%; inactive = in between;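 note: Galphao activated as the GDP aluminium fluoride complex binding bead-coupled RGS16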
RGS4-Gao confirm = confirmation of regulators of human RGS4-Galphao interaction | shares compounds with RGS16-Gao | RGS4-Galphao binding, multiplexed bead flow cytometry; actives lie on both sides | binding response (% of control), % at 10 µM | 1,700 compounds, 4% hits | AID 1840; in the data active = binding response below about 74% or above about 130%; inactive = in between
RGS19-Gao conf = confirmation of regulators of human RGS19-Galphao interaction; shares compounds with RGS16-Gao; bead-based flow cytometry RGS19-Galphao binding; actives lie on both sides; response (percent of control binding), % at 10 µM; 1,700 compounds, 5% hits; AID 1841; in the data active = response below about 50% or above about 160%; inactive = in between
Of the large screens only hits and unclear results are named; the others gave an inactive call (follow-up assays come after a bar, where shown); [ ] = another dose, or the depositor's remark. Shown are actives, neighbours in structure and some others; about 1.2% of the full set was active somewhere. Unless noted, the rule behind the calls is not given here.

Cc1ccc(-n2c(=O)c(C#N)cc3c(=O)n4cccc(C)c4nc32)cc1	none
Cc1ccc(S(=O)(=O)NCCc2nnc3ccc(SCC(=O)Nc4nc(C)cs4)nn23)cc1	none
COc1ccccc1C(O)P(=O)(OC(C)C)c1ccc(N(C)C)cc1 (stereo not given)	none
Cc1ccccc1-n1nnnc1SCc1csc(-c2ccccc2)n1	none
Cc1ccc(C(C(=O)NC2CCCC2)N(C(=O)Cc2cccs2)c2cccc(C)c2C)o1 (stereo not given)	none
O=C(CN1C(=O)NC2(CCCC2)C1=O)NCCC1=CCCCC1	RGS4-Gao reg 37, RGS8-Gao reg 31, RGS7-Gao reg 29 | Avidin counter inactive | RGS8-Gao single inactive | RGS7-Gao confirm inactive | RGS16-Gao single inactive | RGS4-Gao confirm inactive | RGS19-Gao conf inactive
O=C1CSC2(CCCCC2)N1CCO	none
Cc1ccccc1-n1c(SCC(=O)c2c(N)n(C)c(=O)n(C)c2=O)nc2sc3c(c2c1=O)CCCC3	RGS16-Gao 22 | RGS4-Gao HTS 88 | Avidin counter inactive | RGS8-Gao single inactive | RGS7-Gao confirm inactive | RGS16-Gao single inactive | RGS4-Gao confirm inactive | RGS19-Gao conf inactive
CCOc1ccc(CCNC(=O)c2[nH]c(C)c(C(C)=O)c2C)cc1OCC	none (no result: Avidin fluor, RGS16-Gao, RGS4-Gao reg, RGS8-Gao reg, RGS7-Gao reg) | Avidin counter inactive | RGS8-Gao single inactive | RGS7-Gao confirm inactive | RGS16-Gao single inactive | RGS4-Gao confirm inactive | RGS19-Gao conf inactive
O=S(=O)(c1ccc(Cl)cc1Br)N1CCCCC1	none
CCOC(=O)N1CCN(C(=O)Cc2c(C(=O)O)n(C)c3ccccc23)CC1	none
Cc1nnc(NC(=O)CSc2nnc(Cc3ccccc3)n2Cc2ccccc2)s1	none (no result: Avidin fluor, RGS16-Gao) | Avidin counter inactive | RGS8-Gao single inactive | RGS7-Gao confirm 45 | RGS16-Gao single inactive | RGS4-Gao confirm 59 | RGS19-Gao conf 46
CCn1ncc(/C=C/C(=O)NCc2cn(C)nc2C)c1C	none
CCCn1nnc(NC(=O)c2cc3ccccc3o2)n1	none
CC12CCC(C1)C(C)(C)C2OC(=O)c1ccccc1C(=O)O (stereo not given)	RGS4-Gao reg 155[activator], RGS7-Gao reg inconclusive (no result: GSH fluor) | Avidin counter inactive | RGS8-Gao single inactive | RGS7-Gao confirm inactive | RGS16-Gao single inactive | RGS4-Gao confirm inactive | RGS19-Gao conf inactive
CCN(CC)CCCNC(=O)CSc1c2c(nc3cc(Cl)ccc13)CCCC2	none
CCOC(=O)C1CCCN(C(=S)Nc2ccc(F)cc2)C1 (stereo not given)	none
CCc1nnc(SCc2ccc(OC)c(Br)c2)n1N	RGS4-Gao reg 40, RGS8-Gao reg 44, RGS7-Gao reg 35 | Avidin counter inactive | RGS8-Gao single inactive | RGS7-Gao confirm inactive | RGS16-Gao single inactive | RGS4-Gao confirm inactive | RGS19-Gao conf inactive
N#C/C(=C(/O)CSc1nnc(Cc2cccs2)n1C1CCCCC1)c1nc2ccccc2[nH]1	RGS4-Gao reg 32.8, RGS8-Gao reg 50.6, RGS7-Gao reg 45.9, GSH fluor 228 | Avidin counter inactive | RGS8-Gao single inactive | RGS7-Gao confirm inactive | RGS16-Gao single inactive | RGS4-Gao confirm inactive | RGS19-Gao conf inactive
COc1cccc(CNC(=O)C2CCN(S(=O)(=O)c3ccc4c(c3)CCC(=O)N4)CC2)c1	RGS8-Gao reg 141[activator] | RGS4-Gao HTS 110 | Avidin counter inactive | RGS8-Gao single inactive | RGS7-Gao confirm inactive | RGS16-Gao single inactive | RGS4-Gao confirm inactive | RGS19-Gao conf inactive
Cc1nn(-c2cc(N3CCOCC3)ccc2[N+](=O)[O-])c(=O)c2ccccc12	Avidin fluor 67, RGS7-Gao reg 161[activator] | RGS4-Gao HTS 110 | Avidin counter inactive | RGS8-Gao single inactive | RGS7-Gao confirm inactive | RGS16-Gao single inactive | RGS4-Gao confirm inactive | RGS19-Gao conf inactive
O=C(c1ccco1)N(CCC(c1ccccc1)c1ccco1)Cc1ccco1 (stereo not given)	RGS16-Gao 2.3, RGS4-Gao reg 22.8, RGS8-Gao reg 12.0, RGS7-Gao reg 14.0 | Avidin counter inactive | RGS8-Gao single inactive | RGS7-Gao confirm inactive | RGS16-Gao single inactive | RGS4-Gao confirm inactive | RGS19-Gao conf inactive
Cn1cc(S(=O)(=O)CC(=O)Nc2ccc3c(c2)OCO3)c2ccccc21	Avidin fluor 194, RGS4-Gao reg 367[activator], RGS7-Gao reg 275[activator], GSH fluor 91 | Avidin counter inactive | RGS8-Gao single inactive | RGS7-Gao confirm inactive | RGS16-Gao single inactive | RGS4-Gao confirm inactive | RGS19-Gao conf inactive
O=C(O)CN(c1ccccc1[N+](=O)[O-])S(=O)(=O)c1ccccc1	none
COc1ccc(OC)c2sc(NC(=O)C3=COCCO3)nc12	none
CCOC(=S)NC(=O)c1sc2ccccc2c1Cl	none
NC(=O)Cn1nc([N+](=O)[O-])nc1Oc1ccccc1C(=O)N1CCOCC1	none
CCOC1CC(C)(C)NC(=S)N1 (stereo not given)	none
Cc1cc(C)cc(N(C(=O)Cc2cccs2)C(C(=O)NC2CCCC2)c2ccc(C)o2)c1 (stereo not given)	none (no result: Avidin fluor, RGS16-Gao, RGS4-Gao reg, RGS8-Gao reg, RGS7-Gao reg) | Avidin counter inactive | RGS8-Gao single inactive | RGS7-Gao confirm inactive | RGS16-Gao single inactive | RGS4-Gao confirm inactive | RGS19-Gao conf inactive
CCOC(=O)CSc1nnc(CNC(=O)c2ccc(S(=O)(=O)N(C)C)cc2)n1C	none
COc1cc2c(cc1NC(=O)/C=C/c1ccccc1)oc1ccccc12	none
Cc1nc2c(=O)oc3ccccc3c2n1-c1ccccc1	RGS8-Gao reg 141[activator] | RGS4-Gao HTS 128

Compound activity deposited in PubChem by NMMLSC.
